The text below walks through data of ChEMBL document CHEMBL3988442, “University of Dundee, Small-Polar-MMV Screening Library” (2021).

The test system of the assay is Leishmania donovani. Put plainly: Leishmania intramacrophage assay. The format is functional, organism-based. Set-up: scale not given: in the data most compounds retested in dose-response had high values.

Out of some 69,000 compounds screened, about 1,000 (1.4%) showed an effect of 50% or more. This excerpt belongs to a sample that is enriched for strong results.

`O=C1CCCN1c1cccc(CNCc2nc(-c3ccco3)no2)c1`: under “30.3 µM, […]”, the “Percent Effect” value was -19.6%.

For `Cc1ccc2nc(CN(C)Cc3n[nH]c4c3CCCCC4)[nH]c2c1C`, the “Percent Effect” value (30.3 µM, […]) is 99.15%.

For the compound `Cc1ccc2[nH]c(CN(C)Cc3ccccc3C(=O)O)nc2c1`, where the note is “30.3 µM, […]”, the “Percent Effect” value turned out to be 25.21%.

For the compound `COc1nc2cc(C)ccc2cc1CN(C)Cc1n[nH]c2c1CCCC2`, the “Percent Effect” value (30.3 µM, […]) is reported as 19.2%.

Turning to `CN(Cc1cc2n(n1)CCNC2)Cc1n[nH]c2c1CCCCC2`, the “Percent Effect” value (30.3 µM, […]) stood at 33.41%.

In the case of `Cc1ccc2[nH]c(CN(C)Cc3n[nH]c4c3CCC4)nc2c1`, for the setting “30.3 µM, […]”, the “Percent Effect” value is on record as 65.71%.

On to `Cc1ccc2nc(CN(C)Cc3[nH]nc4c3CCC4)[nH]c2c1C`, for which, for the setting “30.3 µM, […]”, the “Percent Effect” value worked out at 40.9%.

As to `CC(C)C(C(=O)N1CCN(c2ccncc2)CC1)n1cncn1` (stereo unspecified), the “Percent Effect” value (30 µM, 30.03 µM) was determined as 24.05%.

On to `CCOc1ccc(Cl)c(C(=O)N2CCCN(CC(N)=O)CC2)n1`, for which the “Percent Effect” value (30 µM) is recorded as -7.749%.

Consider `N#Cc1cc2c(=O)n(CC(O)C(F)(F)F)ccc2[nH]c1=O` (stereo unspecified), for which the “Percent Effect” value (30.3 µM, […]) came to 28.06%.

As to `N#Cc1cc2c(=O)n(CC(O)Cc3ccccc3)ccc2[nH]c1=O` (stereo unspecified), for the setting “30.3 µM, […]”, the “Percent Effect” value amounted to 33.38%.

`N#Cc1cc2c(=O)n(CC(O)c3cccc(O)c3)ccc2[nH]c1=O` (stereo unspecified): the “Percent Effect” value (30.3 µM, […]) is 52.32%.

`Cc1cnc(N2CCC3(CC(=O)N(Cc4csc(C)n4)C3)C2)nc1.O=C(O)C(F)(F)F` (stereo unspecified): the “Percent Effect” value (30.3 µM, […]) was -11.16%.

For `COCCC(=O)N1CCC2(CCN(Cc3ccc(C)cc3)CC2)C1.O=C(O)C(F)(F)F`, the “Percent Effect” value (30.3 µM, […]) is recorded as 52.88%.

Turning to `COCCC(=O)N1CCC2(CCN(Cc3cccc(F)c3)CC2)C1.O=C(O)C(F)(F)F`, for the setting “30.3 µM, […]”, the “Percent Effect” value is recorded as 10.96%.

With `Cc1ccc(CN2CCOC3(CCN(CC4CCOC4)CC3)C2)cc1.O=C(O)C(F)(F)F.O=C(O)C(F)(F)F` (stereo unspecified), the “Percent Effect” value (30.3 µM, […]) is recorded as 54.23%.

Take `Cc1ccc(CN2CCC3(CC2)CCN(Cc2ccco2)CC3)cc1.O=C(O)C(F)(F)F.O=C(O)C(F)(F)F`: the “Percent Effect” value (30.3 µM, […]) worked out at 86.21%.

For the compound `Cc1ccc(CN2CCC3(CC2)CCN(Cc2ccoc2)CC3)cc1.O=C(O)C(F)(F)F.O=C(O)C(F)(F)F`, for the setting “30.3 µM, […]”, the “Percent Effect” value was 75.99%.

Regarding `CN1CCOCC12CCN(Cc1ccoc1)CC2.O=C(O)C(F)(F)F.O=C(O)C(F)(F)F`, the “Percent Effect” value (30.3 µM, […]) came out at 10.68%.

Regarding `CN1CCNC(=O)C12CCN(Cc1ccco1)CC2.O=C(O)C(F)(F)F.O=C(O)C(F)(F)F`, where the note is “30.3 µM, […]”, the “Percent Effect” value amounted to 23.48%.

With `O=C(O)C(F)(F)F.c1cnc(N2CCOC3(CCN(CC4CCOC4)CC3)C2)nc1` (stereo unspecified), under “30.3 µM, […]”, the “Percent Effect” value is recorded as 38.06%.

As to `CC(=O)N1CCC12CCN(Cc1ccco1)CC2.O=C(O)C(F)(F)F`, the “Percent Effect” value (30.3 µM, […]) was determined as 4.08%.

Take `COCCC(=O)N1CC2(CCN(Cc3cccc(Cl)c3)CC2)C1.O=C(O)C(F)(F)F`: the “Percent Effect” value (30 µM, 30.03 µM) came out at 20.28%.

As for `COCC(=O)N1CCC2(CCN(Cc3ccc(C)cc3)CC2)CC1.O=C(O)C(F)(F)F`, the “Percent Effect” value (30.3 µM, […]) is 16.03%.

For the compound `Cc1cc(C(=O)N2C[C@@H]3OCCN(CCN4CCCC4)[C@@H]3C2)c(C)o1.O=C(O)C(F)(F)F`, the “Percent Effect” value (30.3 µM, […]) was found to be 6.684%.

As for `Cc1cc(C(=O)Nc2ccc3c(ccn3CCN3CCOCC3)c2)on1`, under “30.3 µM, […]”, the “Percent Effect” value was -2.631%.

For the compound `CC(C)SCC(=O)N1CCc2c(nc(N(C)C)nc2N(C)C)C1`, where the note is “30 µM, 30.03 µM”, the “Percent Effect” value is 7.439%.

As for `CC(C)C(C)(C#N)NC(=O)Cn1cc(C(N)=O)c(-c2ccccc2)n1` (stereo unspecified), the “Percent Effect” value (30.3 µM, […]) is -11.84%.

As for `CCOCC(=O)NCCn1ccc(-c2ccccn2)n1`, the “Percent Effect” value (30.3 µM, […]) was found to be 14.51%.

Take `CCOc1ccc(Cl)cc1C(C(=O)O)N1CCOCC1` (stereo unspecified): the “Percent Effect” value (30.3 µM, […]) is reported as 26.6%.

With `CC(Cn1cncc1-c1cnn(C2CCCCC2)c1)N1CCCCC1.Cl` (stereo unspecified), for the setting “30.3 µM, […]”, the “Percent Effect” value was 20.46%.

With `CC(O)CN1CCN(C(=O)CN(C)c2ccc(C#N)cn2)CC1` (stereo unspecified), the “Percent Effect” value (30.3 µM, […]) is given as -1.14%.

On to `O=C(O)C(F)(F)F.O=C(O)C(F)(F)F.O=C(O)C(F)(F)F.c1coc(CN2CCOC3(COCCN(Cc4ccncc4)C3)C2)c1` (stereo unspecified), for which the “Percent Effect” value (30.3 µM, […]) is listed as 52.19%.

For `Cc1ccc(CN2CCOC3(COCCN(Cc4ccncc4)C3)C2)o1.O=C(O)C(F)(F)F.O=C(O)C(F)(F)F.O=C(O)C(F)(F)F` (stereo unspecified), the “Percent Effect” value (30.3 µM, […]) turned out to be 5.942%.

With `CN(C)CC(=O)N1CCC2(CCc3cc(-c4cccnc4)ccc32)CC1.O=C(O)C(F)(F)F.O=C(O)C(F)(F)F`, the “Percent Effect” value (30.3 µM, […]) was found to be 37.66%.

As for `Cn1ccnc1CN1CCC2(CC1)CCN(Cc1ccoc1)C2.O=C(O)C(F)(F)F.O=C(O)C(F)(F)F`, the “Percent Effect” value (30.3 µM, […]) came to 10.21%.

Turning to `CS(=O)(=O)N1CCOCC2(CN(Cc3ccco3)CCO2)C1.O=C(O)C(F)(F)F` (stereo unspecified), the “Percent Effect” value (30 µM, 30.03 µM) is on record as -12.04%.

For `O=C(O)C(F)(F)F.O=C(O)C(F)(F)F.c1cncc(-c2ccc3c(c2)CCC32CCN(Cc3nccs3)CC2)c1`, the “Percent Effect” value (30.3 µM, […]) was 20.15%.

Turning to `O=C(O)C(F)(F)F.O=C(O)C(F)(F)F.c1cncc(-c2ccc3c(c2)CCC32CCN(Cc3ccco3)CC2)c1`, the “Percent Effect” value (30.3 µM, […]) amounted to 59.2%.

On to `Cc1ccc(CN2CCCC3(CCN(Cc4ccoc4)CC3)C2)cc1.O=C(O)C(F)(F)F.O=C(O)C(F)(F)F`, for which, where the note is “30.3 µM, […]”, the “Percent Effect” value came out at 70.84%.

Consider `Cc1ccc(CN2CCC3(CCN(Cc4ccncc4)CC3)CC2)cc1`, for which the “Percent Effect” value (30.3 µM, […]) worked out at 75.36%.

Turning to `COCCC(=O)N1CC2(CCN(Cc3ccncc3)CC2)C1`, the “Percent Effect” value (30.3 µM, […]) was determined as 34.97%.

Consider `Cc1ccc(CN2CCN(Cc3ccncc3)CC2=O)cc1`, for which the “Percent Effect” value (30.3 µM, […]) is given as -11.56%.

For the compound `COCCN1CC[C@@H]2O[C@@H](COCC(=O)N3CCCC3)CC[C@@H]21.O=C(O)C(F)(F)F`, the “Percent Effect” value (30 µM, 30.03 µM) was 27.81%.

As for `CO[C@H]1CO[C@@]2(CCCN(C(=O)N(C)C)C2)C1`, the “Percent Effect” value (30.3 µM, […]) was 25.22%.

`O=C(NCCCn1nc2ccccn2c1=O)NCCC1CCC1`: where the note is “30.3 µM, […]”, the “Percent Effect” value turned out to be 27.05%.

In the case of `CCNc1cc2c(nn1)CCN(C(=O)c1ccc3cc[nH]c3c1)C2`, for the setting “30 µM, 30.03 µM”, the “Percent Effect” value was 18.46%.

Regarding `CN(C)CCNc1ccc(-c2nc(COc3ccccc3)no2)cn1`, the “Percent Effect” value (30.3 µM, […]) was found to be 58.19%.

Take `CN(C)CCNc1ccc(-c2nc(-c3ccccc3F)no2)cn1`: for the setting “30.3 µM, […]”, the “Percent Effect” value stood at 51.45%.

Take `CN(C)CCN(C)c1ccc(-c2nc(COc3ccccc3)no2)cn1`: the “Percent Effect” value (30.3 µM, […]) was 42.47%.

Turning to `COc1cccc(-c2noc(-c3ccc(NCCCO)nc3)n2)c1OC`, the “Percent Effect” value (30.3 µM, […]) is 59.5%.

Turning to `CC(C)(CO)Nc1ccc(-c2nc(-c3ccccc3F)no2)cn1`, the “Percent Effect” value (30.3 µM, […]) was -6.29%.

As to `OC[C@@H]1CCCN1c1ccc(-c2nc(COc3ccccc3)no2)cn1`, under “30.3 µM, […]”, the “Percent Effect” value was -6.4%.

For `COc1cccc(-c2noc(-c3ccc(NCCCN)nc3)n2)c1OC`, for the setting “30.3 µM, […]”, the “Percent Effect” value worked out at 10.02%.

Consider `CNCCNc1ccc(-c2nc(-c3cccc(OC)c3OC)no2)cn1`, for which the “Percent Effect” value (30.3 µM, […]) amounted to 11.62%.

`CSCC[C@@H](CO)Nc1ccc(-c2nc(-c3ccccc3F)no2)cn1`: the “Percent Effect” value (30.3 µM, […]) is -35.38%.
